Compound activity (PubChem)
Most compounds without a hit are left out; they make up all but 6.8% or so of the library.
C diff HTS = C. difficile growth inhibition | AID 1259249 | growth activity, negative = inhibition, % at 16 µg/mL (by protocol) | Clostridium difficile clinical isolate growth, OD600, 24 h; active compounds read low | 0.25% of 86,000 active;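 active means mean growth activity at or below -80% and every replicate also at or below -80%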
Pf Dd2 growth = P. falciparum Dd2 growth inhibition. SYBR Green, 72 h; active compounds read low. activity change, % at 10 µM. 2.3% of 94,000 active. AID 1159554; in the data active means activity change below about -80%
T cruzi growth = inhibitors of T. cruzi proliferation | T. cruzi beta-gal in NIH3T3, GalScreen luminescence, 90 h | inhibition, % at 8.34 µM | 5.9% of 77,000 active | AID 624255;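 active means mean inhibition above about 93%, with at least 55% of replicates each passing it, limit read from the data, passing the limit was not always enough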
A number is an active result; - = inactive; ? = inconclusive; . = not tested or not shown; ! = not active in a repeat.

SMILES	C diff HTS	Pf Dd2 growth	T cruzi growth
C[C@@H]1CN([C@H](C)CO)C(=O)c2cc(NC(=O)CCCN(C)C)ccc2O[C@@H](C)CCCCO[C@H]1CN(C)Cc1ccc(C(F)(F)F)cc1	-	-85.9	-
COc1ccc2c3c([nH]c2c1)[C@H](CO)N(Cc1ccccc1Cl)CC31CN(C(C)=O)C1	-	-90	.
C[C@@H]1CN([C@H](C)CO)S(=O)(=O)c2ccc(C#CCN(C)C)cc2O[C@@H]1CN(C)Cc1ccc2c(c1)OCO2	-	-	-
C[C@@H]1CCCCO[C@H](CN(C)C(=O)Nc2ccc(F)cc2)[C@H](C)CN([C@@H](C)CO)C(=O)c2cc(NS(=O)(=O)c3cccs3)ccc2O1	-	-85	-
COc1ccc2c3c([nH]c2c1)[C@@H](CO)N(Cc1ccccc1)CC31CN(C(=O)Cc2ccccc2)C1	-	-84.1	.
COc1ccccc1C#Cc1ccc2c(c1)[C@H]1[C@H](CCN1C(=O)c1ccncc1)[C@H](CO)N2	-99.9	-	-
C[C@H](CO)N1C[C@H](C)[C@@H](CN(C)C(=O)Nc2cccc3ccccc23)Oc2ccc(NC(=O)Cc3cn(C)c4ccccc34)cc2C1=O	.	-87	-
COc1ccccc1C#Cc1cnc2c(c1)C(=O)N([C@@H](C)CO)C[C@H](C)[C@@H](CN(C)C(=O)c1ccc3c(c1)OCO3)O2	-	-	.
COCC(=O)N1CCCCN2[C@H](CO)[C@@H](c3ccc(-c4cccc(C)c4)cc3)[C@H]2C1	-	-	-
C[C@@H]1CN([C@H](C)CO)C(=O)c2cc(NC(=O)C3CCCCC3)ccc2O[C@@H]1CN(C)Cc1ccc(C(=O)Nc2ccccc2N)cc1	-	-83.3	-
O=C(c1ccc(F)cc1)N1CCCCN2[C@H](CO)[C@@H](c3ccc(C#CC4(O)CCCC4)cc3)[C@@H]2C1	-	-	-
C[C@@H]1CN([C@@H](C)CO)C(=O)c2cc(NC(=O)Cc3ccccc3)ccc2O[C@H]1CN(C)Cc1ccc(Oc2ccccc2)cc1	.	-	-
CCCNC(=O)N1CC2(C1)CN(C(=O)COC)[C@H](CO)c1[nH]c3cc(OC)ccc3c12	-	-	.
C[C@@H]1CCCCO[C@@H](CN(C)S(C)(=O)=O)[C@H](C)CN([C@H](C)CO)C(=O)c2cc(NS(=O)(=O)c3ccccc3)ccc2O1	-	-	-
CO[C@@H]1CN(C)C(=O)c2ccc(NC(=O)c3ccc4c(c3)OCO4)cc2OC[C@@H](C)N(Cc2ccc3c(c2)OCO3)C[C@H]1C	-	-85	-
C[C@@H]1CCCCO[C@H](CN(C)S(=O)(=O)c2ccc(F)cc2)[C@@H](C)CN([C@@H](C)CO)C(=O)c2cc(NC(=O)Nc3ccc(C(F)(F)F)cc3)ccc2O1	.	-85	-
CS(=O)(=O)N1[C@H](C#N)[C@H](c2ccc(C#CC3CCCCC3)cc2)[C@H]1CO	-	-	99.1
C[C@H]1CN([C@@H](C)CO)C(=O)c2cccc(NC(=O)c3ccc(-c4nccs4)cc3)c2O[C@H]1CN(C)S(=O)(=O)c1cn(C)cn1	-	-	-
C[C@@H]1CN([C@H](C)CO)C(=O)Cc2cc(NC(=O)Nc3ccccc3)ccc2O[C@@H]1CN(C)Cc1ccc(Oc2ccccc2)cc1	-	-	-
COc1cccc(S(=O)(=O)Nc2ccc3c(c2)[C@H]2C[C@@H](CC(=O)NCc4ccc(Cl)cc4)O[C@H](CO)[C@H]2O3)c1	.	-	-
CC(C)CC#Cc1ccc2c(c1)O[C@H](CN(C)S(C)(=O)=O)[C@@H](C)CN([C@H](C)CO)S2(=O)=O	.	-	-
COc1cccc(S(=O)(=O)N(C)C[C@H]2OCc3ccccc3-c3ccccc3C(=O)N([C@@H](C)CO)C[C@@H]2C)c1	-	-	-
COc1cccc(NC(=O)Nc2ccc3c(c2)C(=O)N(C)C[C@@H](OC)[C@H](C)CN[C@@H](C)CO3)c1	.	-87	-
CNC[C@H]1Oc2ncc(-c3ccc(C)cc3)cc2C(=O)N([C@H](C)CO)C[C@H]1C	.	?	-
CCS(=O)(=O)N[C@H]1CC[C@H](CC(=O)N2CCCCC2)O[C@H]1CO	.	-	-
SMILES	C diff HTS	Pf Dd2 growth	T cruzi growth
C[C@H]1CN([C@@H](C)CO)C(=O)c2cccc(NS(=O)(=O)c3cccs3)c2O[C@H]1CN(C)Cc1ccc2c(c1)OCO2	.	-	-
C[C@H](NC(=O)C[C@H]1C[C@H]2c3cc(NC(=O)c4cccnc4)ccc3O[C@H]2[C@H](CO)O1)c1ccccc1	.	-	-
COc1ccc(CN2CC3(C2)CN(Cc2ccc4c(c2)OCO4)[C@@H](CO)c2[nH]c4cc(OC)ccc4c23)cc1	-	-83.9	.
CCCN(C)C[C@@H]1Oc2cc(C#Cc3cccnc3)ccc2S(=O)(=O)N([C@@H](C)CO)C[C@H]1C	-	-89	-
C[C@@H]1CCCCO[C@H](CN(C)S(=O)(=O)c2ccc(F)cc2)[C@H](C)CN([C@@H](C)CO)C(=O)c2cc(NS(=O)(=O)c3cccs3)ccc2O1	-	-	-
O=C(Nc1ccccc1)N1CCCCN2[C@H](C1)[C@@H](c1ccc(C#Cc3ccccc3)cc1)[C@@H]2CO	-	-	-
CCS(=O)(=O)N1CCCCN2[C@H](CO)[C@@H](c3ccc(-c4ccccc4C)cc3)[C@H]2C1	-	-	-
C[C@H]1CN([C@@H](C)CO)C(=O)c2ccccc2-c2ccccc2CO[C@H]1CN(C)Cc1ccc(Oc2ccccc2)cc1	-	-86.7	.
CCS(=O)(=O)N1CC2(C1)[C@@H](c1ccccc1)[C@H](CO)N2Cc1ccc(F)cc1	-	-83	.
C[C@H](CO)N1C[C@H](C)[C@@H](CN(C)S(=O)(=O)c2ccc(Cl)cc2)OCCCC[C@H](C)Oc2ccc(NS(=O)(=O)c3cccs3)cc2C1=O	-	.	-
Cc1ccc(S(=O)(=O)Nc2ccc3c(c2)C(=O)N([C@H](C)CO)C[C@@H](C)[C@@H](CN(C)C(=O)Nc2ccccc2)OCCCC[C@@H](C)O3)cc1	.	-83	-
COc1ccc(S(=O)(=O)N(C)C[C@@H]2OCCCC[C@@H](C)Oc3ccc(NS(=O)(=O)c4ccc(C)cc4)cc3C(=O)N([C@@H](C)CO)C[C@H]2C)cc1	-	-	101.6
COc1ccc(S(=O)(=O)N(C)C[C@@H]2Oc3ncc(/C=C/c4ccccc4)cc3C(=O)N([C@H](C)CO)C[C@H]2C)cc1	-	-	.
C[C@H](CO)N1C[C@H](C)[C@@H](CN(C)S(=O)(=O)c2ccccc2F)OCc2ccccc2-c2c(n(C)c3ccccc23)C1=O	-	-	-
Cc1ccc(S(=O)(=O)Nc2ccc3c(c2)C(=O)N([C@@H](C)CO)C[C@H](C)[C@H](CN(C)C(=O)NC(C)C)O3)cc1	-	-	-
C[C@H](CO)N1C[C@H](C)[C@@H](CN(C)C(=O)NC2CCCCC2)OCCCC[C@H](C)Oc2ccc(NC(=O)CCC(F)(F)F)cc2C1=O	-	-	-
C[C@@H]1CN([C@H](C)CO)C(=O)c2cc(NC(=O)Cc3cn(C)c4ccccc34)ccc2O[C@@H]1CN(C)Cc1ccccc1	-	-	-
O=C(C[C@@H]1C[C@H]2c3cc(NS(=O)(=O)c4ccc(F)cc4)ccc3O[C@H]2[C@@H](CO)O1)NCc1ccc(-c2ccccc2)cc1	-	-	-
C[C@@H]1CN([C@H](C)CO)C(=O)c2ccccc2-c2ccccc2CO[C@@H]1CN(C)Cc1ccc(Oc2ccccc2)cc1	-	-88.0	.
